# Test results taken from PubChem BioAssay (NCATS).
# Results filed as inconclusive are left out. Activity calls are given as the source filed them. Calls follow the shape of the dose curve; as a rule, active = well fitted inhibition curve with a large enough effect; inconclusive = small, poorly fitted or top-dose-only effect; inactive = no such curve, though single readings can be large or run the other way. Where a SMILES comes first, the peptide text is derived from it. The star is where a group is joined. Cbz = O=C(OCc1ccccc1)*; CH2Cl = ClC*
# Test system: Zika virus NS2B-NS3 protease (unlinked complex)
# Assay: Primary screen GU Rhodamine qHTS for Zika virus inhibitors: Unlinked NS2B-NS3 protease assay (AID 1347159); also: nearly all actives have a fitted effect of over 60% in size
# Details: Recombinant ZIKV NS2B-NS3 protease, Rhodamine110 substrate fluorescence; series mostly up to 107 µM; activity change, negative = inhibition: at the top concentration
# Procedure, shortened: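 Noncovalent NS2B hydrophilic domain–NS3 protease domain complex (25 nM) preincubated 15 min at room temperature with compounds (up to 114 microM) in 10 mM Tris-HCl pH 8.0, 0.01% Tween 20; 1.5 microM Rhodamine110 substrate added, fluorescence change over 15 min fitted to Hill equation.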
# % is scaled to controls: 0 for no effect and ±100 for the full control effect.
row,SMILES,"activity change, negative = inhibition"
1,COc1cc2c(cc1OCCCN1CCCC1)N=C(N)C21CCC1,6.09% (inactive)
2,O=C(c1cc(Cc2n[nH]c(=O)c3ccccc23)ccc1F)N1CCCNCC1,6.41% (inactive)
3,CCN(Cc1ccccc1)C(=O)Cn1c(=O)n(C)c2cnc(-c3ccccc3)nc21,12.3% (inactive)
4,CC(C)(C)c1ccc(-c2nc3c(N4CCN(Cc5ccc6nccnc6c5)CC4)cccc3[nH]2)cc1,29.3% (inactive)
5,CC(C)C[C@H](NC(=O)CNC(=O)OCc1ccccc1)C(=O)N[C@@H](Cc1ccccc1)C(=O)CCl (Cbz-Gly-Leu-Phe-CH2Cl),3.45% (inactive)
6,COc1ccc(C(=O)Nc2c(Cl)cncc2Cl)cc1OC1CCCC1,8.3% (inactive)
7,CC(=O)N[C@H]1[C@H](O[C@H]2CC[C@@]3(C)C(CC[C@]4(C)C3CC=C3C5CC(C)(C)CC[C@]5(C(=O)O)C(O)C[C@]34C)C2(C)C)O[C@H](CO[C@@H]2O[C@H](C)[C@H](O)[C@H](O)[C@H]2O[C@@H]2OC[C@@H](O)[C@H](O)[C@H]2O)[C@@H](O)[C@@H]1O (stereo partly drawn),8.32% [at 32.5 µM] (inactive)
8,Cc1nc2ccc(CN(C)c3ccc(C(=O)NC(CCC(=O)O)C(=O)O)s3)cc2c(=O)[nH]1 (stereo not drawn),-4.7% (inactive)
9,Fc1ccc(-c2nc(-c3ccccc3F)[nH]c2-c2ccncc2)cc1,0% (inactive)
10,CN1CCN(C2=Nc3ccccc3Nc3ccc(OS(=O)(=O)C(F)(F)F)cc32)CC1,8.62% (inactive)
11,CC1=CC2/C=C(\C)CCC(O)C(=O)C(O)CC(=O)C23C(=O)NC(CC(C)C)C3C1C (stereo not drawn),7.51% [at 57.1 µM] (inactive)
12,Cc1[nH]c2ccc(F)cc2c1-c1nc2c3cccnc3c3ncccc3c2[nH]1,-11% (inactive)
13,CCNC(=O)C#Cc1ccc2c(C(=Nc3ccc(CN(C)C)cc3)c3ccccc3)c(O)[nH]c2c1,269% [at 57.1 µM] (inactive)
